Experimental data from the supplement of paper PMC10849652.
The full data set covers some 7,900 targets. This sample favours those with a hit. About 0.6% of all pairs of compound and target were hits. A number with no mark means an inactive call.

Assays:
Assay in all cases: log2 fold change, soluble protein after heating vs DMSO (PISA); higher = thermal stabilisation; K562 cells, 10 uM, 30 min; active = over 0.2 and 3.5 SD of the protein, either way, in both replicates (recomputed)
[1] = compound: CN1CCN(CCOc2cc(OC3CCOCC3)c3c(Nc4c(Cl)ccc5c4OCO5)ncnc3c2)CC1 [saracatinib]
Method in brief: (§1)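 K562 cells at 2×10^6 cells/mL were treated with 10 μM compound for 30 min. Aliquots were heated for 3 min across 48°C-58°C, pooled, and extracted in PBS with 0.5% NP-40 at 4°C; soluble protein was the supernatant after 21,000xg for 90 min. Soluble protein was quantified by TMTpro 16plex LC-MS/MS with channel sums equalised, and reported as log2 fold change in thermal stability against DMSO controls, with values from duplicates.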

[2] = compound: CN1CC[C@H](c2c(O)cc(O)c3c(=O)cc(-c4ccccc4Cl)oc23)[C@H](O)C1 [alvocidib]
Method in brief: as §1

[3] = compound: CN1CCc2c(c3ccccc3n2Cc2ccc(C(=O)NO)cc2)C1 [Tubastatin A]
Method in brief: as §1

[4] = compound: CNC(=O)C1=CC=CC=C1NC2=NC(=NC=C2Cl)NC3=C(C=C(C=C3)N4CCOCC4)OC
Method in brief: as §1

[5] = compound: CNC(=O)c1ccc(Nc2ncc(C(F)(F)F)c(NCc3nccnc3N(C)S(C)(=O)=O)n2)cc1 [defactinib]
Method in brief: as §1

[6] = compound: CNCc1ccc(-c2[nH]c3cc(F)cc4c3c2CCNC4=O)cc1 [rucaparib]
Method in brief: as §1

[7] = compound: CNc1nc(-c2ccc3c(N)n[nH]c3c2)cc(N2C[C@@H](C(=O)NC3CCCCC3)CC[C@H]2C)n1
Method in brief: as §1

[8] = compound: COC(=O)N[C@@H](C)CNc1nccc(-c2cn(C(C)C)nc2-c2cc(Cl)cc(NS(C)(=O)=O)c2F)n1 [encorafenib]
Method in brief: as §1

[9] = compound: COC(=O)[C@H](CCSC)NC(=O)C1=C(C=C(C=C1)NC[C@H](CS)N)C2=CC=CC=C2
Method in brief: as §1

[10] = compound: CN1CCN(c2nc(C3=C(c4c[nH]c5ccccc45)C(=O)NC3=O)c3ccccc3n2)CC1 [sotrastaurin]
Method in brief: as §1

Sequence of UniProt P51812 (P51812 whole entry, looked up): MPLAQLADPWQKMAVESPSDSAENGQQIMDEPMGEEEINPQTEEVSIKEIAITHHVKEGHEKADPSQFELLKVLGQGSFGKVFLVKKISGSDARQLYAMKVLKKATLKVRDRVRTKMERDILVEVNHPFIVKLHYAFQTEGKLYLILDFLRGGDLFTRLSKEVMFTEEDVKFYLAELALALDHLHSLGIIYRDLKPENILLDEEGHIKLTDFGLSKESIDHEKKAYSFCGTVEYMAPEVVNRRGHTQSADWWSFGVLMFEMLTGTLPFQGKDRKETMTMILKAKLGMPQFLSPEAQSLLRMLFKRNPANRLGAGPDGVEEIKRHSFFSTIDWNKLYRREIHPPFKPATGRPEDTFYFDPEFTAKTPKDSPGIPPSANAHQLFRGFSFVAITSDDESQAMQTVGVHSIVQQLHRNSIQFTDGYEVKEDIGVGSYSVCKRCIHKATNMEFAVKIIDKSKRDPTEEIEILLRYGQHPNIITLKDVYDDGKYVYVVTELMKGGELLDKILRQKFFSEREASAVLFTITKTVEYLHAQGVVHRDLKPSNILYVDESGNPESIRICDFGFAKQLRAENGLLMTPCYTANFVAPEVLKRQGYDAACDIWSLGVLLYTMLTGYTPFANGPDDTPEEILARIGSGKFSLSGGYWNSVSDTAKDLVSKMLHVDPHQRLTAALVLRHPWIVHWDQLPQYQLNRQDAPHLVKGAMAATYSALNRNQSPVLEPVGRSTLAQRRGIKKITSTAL
Sequence of UniProt Q5RL73 (Q5RL73 whole entry, looked up): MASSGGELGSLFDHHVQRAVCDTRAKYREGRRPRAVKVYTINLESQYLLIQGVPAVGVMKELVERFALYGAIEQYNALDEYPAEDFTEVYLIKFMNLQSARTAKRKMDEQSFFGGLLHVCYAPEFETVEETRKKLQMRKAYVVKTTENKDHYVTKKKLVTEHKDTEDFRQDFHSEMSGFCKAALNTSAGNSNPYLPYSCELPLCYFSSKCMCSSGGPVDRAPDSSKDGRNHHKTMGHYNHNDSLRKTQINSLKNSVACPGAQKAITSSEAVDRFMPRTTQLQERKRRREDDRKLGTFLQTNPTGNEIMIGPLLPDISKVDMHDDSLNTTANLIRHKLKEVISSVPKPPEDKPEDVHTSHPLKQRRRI
Sequence of UniProt Q96GF1 (Q96GF1 whole entry, looked up): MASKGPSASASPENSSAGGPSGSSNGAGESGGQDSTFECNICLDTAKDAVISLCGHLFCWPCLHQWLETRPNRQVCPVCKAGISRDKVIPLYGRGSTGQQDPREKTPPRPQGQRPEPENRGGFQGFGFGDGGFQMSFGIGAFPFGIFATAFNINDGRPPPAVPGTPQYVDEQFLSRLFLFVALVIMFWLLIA
Sequence of UniProt Q96NL6 (Q96NL6 whole entry, looked up): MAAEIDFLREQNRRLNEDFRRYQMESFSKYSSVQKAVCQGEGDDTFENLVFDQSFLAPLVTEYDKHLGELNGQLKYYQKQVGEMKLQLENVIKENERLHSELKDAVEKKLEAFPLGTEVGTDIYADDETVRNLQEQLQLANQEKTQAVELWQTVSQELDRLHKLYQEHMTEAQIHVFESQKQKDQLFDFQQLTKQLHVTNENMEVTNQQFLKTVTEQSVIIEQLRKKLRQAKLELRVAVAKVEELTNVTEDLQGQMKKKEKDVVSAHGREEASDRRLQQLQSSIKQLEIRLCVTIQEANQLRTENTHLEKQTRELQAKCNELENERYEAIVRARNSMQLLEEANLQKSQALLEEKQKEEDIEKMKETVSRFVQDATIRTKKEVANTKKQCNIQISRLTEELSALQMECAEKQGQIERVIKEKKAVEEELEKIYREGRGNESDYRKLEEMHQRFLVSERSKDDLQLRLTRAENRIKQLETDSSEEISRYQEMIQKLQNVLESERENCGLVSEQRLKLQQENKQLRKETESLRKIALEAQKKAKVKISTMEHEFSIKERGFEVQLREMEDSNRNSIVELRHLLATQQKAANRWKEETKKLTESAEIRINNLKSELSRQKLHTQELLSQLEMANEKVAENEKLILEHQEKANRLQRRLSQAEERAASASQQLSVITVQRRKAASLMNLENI
Sequence of UniProt Q9NRX5 (Q9NRX5 whole entry, looked up): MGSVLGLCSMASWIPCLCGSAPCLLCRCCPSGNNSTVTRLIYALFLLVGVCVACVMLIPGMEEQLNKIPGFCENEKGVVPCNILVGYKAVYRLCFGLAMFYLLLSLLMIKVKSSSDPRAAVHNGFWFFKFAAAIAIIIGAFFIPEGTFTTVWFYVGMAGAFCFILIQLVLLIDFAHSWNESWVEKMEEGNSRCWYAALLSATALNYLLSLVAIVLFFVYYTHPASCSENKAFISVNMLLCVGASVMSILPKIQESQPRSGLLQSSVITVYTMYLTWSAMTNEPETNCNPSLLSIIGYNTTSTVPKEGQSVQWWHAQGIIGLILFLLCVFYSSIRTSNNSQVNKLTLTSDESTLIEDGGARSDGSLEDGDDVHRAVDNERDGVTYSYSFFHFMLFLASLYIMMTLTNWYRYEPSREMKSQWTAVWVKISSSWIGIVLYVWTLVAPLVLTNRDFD
Sequence of UniProt O95716 (O95716 whole entry, looked up): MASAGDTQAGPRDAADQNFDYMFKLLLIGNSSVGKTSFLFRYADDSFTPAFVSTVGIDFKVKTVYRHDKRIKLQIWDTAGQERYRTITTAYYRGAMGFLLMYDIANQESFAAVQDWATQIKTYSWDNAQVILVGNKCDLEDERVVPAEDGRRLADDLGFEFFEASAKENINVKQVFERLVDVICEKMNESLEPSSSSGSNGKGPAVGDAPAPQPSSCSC
Sequence of UniProt P78332 (P78332 whole entry, looked up): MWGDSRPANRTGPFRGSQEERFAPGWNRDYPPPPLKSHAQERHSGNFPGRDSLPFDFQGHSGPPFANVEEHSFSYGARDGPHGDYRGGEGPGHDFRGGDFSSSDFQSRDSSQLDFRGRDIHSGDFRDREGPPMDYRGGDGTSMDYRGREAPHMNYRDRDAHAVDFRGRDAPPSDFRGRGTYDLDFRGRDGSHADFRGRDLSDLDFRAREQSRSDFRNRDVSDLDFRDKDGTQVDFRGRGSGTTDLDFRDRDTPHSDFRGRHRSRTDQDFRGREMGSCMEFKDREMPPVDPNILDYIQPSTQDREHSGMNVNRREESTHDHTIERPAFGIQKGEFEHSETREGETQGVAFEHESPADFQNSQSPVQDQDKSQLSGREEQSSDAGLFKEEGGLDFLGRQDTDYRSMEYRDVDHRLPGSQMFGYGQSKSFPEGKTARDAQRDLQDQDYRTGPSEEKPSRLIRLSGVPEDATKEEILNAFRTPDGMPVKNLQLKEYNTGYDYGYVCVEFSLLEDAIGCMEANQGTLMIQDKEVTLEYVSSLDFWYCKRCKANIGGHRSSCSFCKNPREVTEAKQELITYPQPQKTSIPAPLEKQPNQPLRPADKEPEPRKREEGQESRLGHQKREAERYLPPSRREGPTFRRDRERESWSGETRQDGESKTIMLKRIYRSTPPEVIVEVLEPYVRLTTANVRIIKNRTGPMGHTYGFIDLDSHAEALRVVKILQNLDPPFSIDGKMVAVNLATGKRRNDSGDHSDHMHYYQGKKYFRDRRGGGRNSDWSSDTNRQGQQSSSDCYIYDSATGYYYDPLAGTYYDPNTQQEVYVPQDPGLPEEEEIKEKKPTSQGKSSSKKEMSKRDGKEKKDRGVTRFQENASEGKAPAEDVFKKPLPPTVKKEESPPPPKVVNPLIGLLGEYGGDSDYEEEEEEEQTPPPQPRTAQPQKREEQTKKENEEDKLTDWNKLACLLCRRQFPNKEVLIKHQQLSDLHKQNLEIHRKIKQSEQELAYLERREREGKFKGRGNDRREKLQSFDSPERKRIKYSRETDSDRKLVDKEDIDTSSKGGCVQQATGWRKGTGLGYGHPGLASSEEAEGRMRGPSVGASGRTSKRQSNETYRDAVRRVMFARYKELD
Sequence of UniProt P60903 (P60903 whole entry, looked up): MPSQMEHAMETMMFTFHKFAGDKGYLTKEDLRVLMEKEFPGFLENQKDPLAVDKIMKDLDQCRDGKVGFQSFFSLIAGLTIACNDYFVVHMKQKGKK
Sequence of UniProt O75582 (O75582 whole entry, looked up): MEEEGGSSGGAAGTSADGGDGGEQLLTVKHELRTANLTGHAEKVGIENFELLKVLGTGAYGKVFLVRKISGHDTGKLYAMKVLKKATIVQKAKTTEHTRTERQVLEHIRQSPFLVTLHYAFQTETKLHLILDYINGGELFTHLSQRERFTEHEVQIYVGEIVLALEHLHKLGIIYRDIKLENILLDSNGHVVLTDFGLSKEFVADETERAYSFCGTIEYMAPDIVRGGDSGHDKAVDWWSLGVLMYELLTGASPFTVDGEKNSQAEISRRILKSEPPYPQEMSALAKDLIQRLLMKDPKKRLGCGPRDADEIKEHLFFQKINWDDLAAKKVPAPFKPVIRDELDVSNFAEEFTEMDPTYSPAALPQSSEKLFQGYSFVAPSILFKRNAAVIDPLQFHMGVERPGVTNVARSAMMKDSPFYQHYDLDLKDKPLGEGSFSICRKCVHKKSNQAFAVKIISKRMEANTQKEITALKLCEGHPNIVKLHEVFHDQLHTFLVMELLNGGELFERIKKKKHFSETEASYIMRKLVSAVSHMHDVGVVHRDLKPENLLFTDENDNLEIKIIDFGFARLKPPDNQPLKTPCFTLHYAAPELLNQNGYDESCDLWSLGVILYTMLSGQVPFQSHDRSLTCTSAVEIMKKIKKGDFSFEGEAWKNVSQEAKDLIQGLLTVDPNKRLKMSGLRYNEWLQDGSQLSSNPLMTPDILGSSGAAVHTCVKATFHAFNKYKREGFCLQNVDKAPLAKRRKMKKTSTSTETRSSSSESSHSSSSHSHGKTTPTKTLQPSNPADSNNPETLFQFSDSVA

Target	log2 fold change [1]	log2 fold change [2]	log2 fold change [3]	log2 fold change [4]	log2 fold change [5]	log2 fold change [6]	log2 fold change [7]	log2 fold change [8]	log2 fold change [9]	log2 fold change [10]
SLC1A3 (UniProt P43003)	0.277	0.056	-0.157	-0.034	-0.013	0.027	0.481 (active)	0.072	0.106	–
RPS6KA3 (UniProt P51812)	0.021	-0.046	0.019	–	-0.148	0.006	-0.049	-0.01	-0.027	-0.049
RBM26 isoform 3 (UniProt Q5T8P6)	–	–	–	–	–	–	–	–	–	-0.052
RBM6 (UniProt P78332)	-0.032	-0.073	-0.077	–	–	–	0.247	–	–	-0.077
RNF220 isoform 3 (UniProt Q5VTB9)	–	–	–	-0.067	–	–	–	–	–	–
RPS6KA5 (UniProt O75582)	–	–	–	0.083	–	0.135	–	0.148	–	–
RBM48 isoform 2 (UniProt Q5RL73)	–	-0.011	0.016	-0.065	–	–	–	–	–	-0.001
RNF185 (UniProt Q96GF1)	–	-0.003	0.011	0.001	-0.023	0.006	–	-0.094	0.125	–
RELA (UniProt Q04206)	0.027	–	-0.017	0.032	-0.077	-0.026	-0.029	0.044	-0.011	-0.036
RAB3D (UniProt O95716)	0.295	0.126	0.024	0.022	0.064	-0.021	-0.016	-0.043	-0.094	–
RAB3IL1 (UniProt E9PK89)	–	0.009	-0.095	-0.011	-0.016	-0.074	–	0.084	0.045	-0.082
SCLT1 (UniProt Q96NL6)	0.073	0	0.116	–	-0.047	–	0.121	–	-0.087	-0.095
SERINC1 (UniProt Q9NRX5)	0.093	–	-0.128	-0.008	0.031	-0.095	-0.088	-0.062	0.055	-0.053
S100A10 (UniProt P60903)	–	-0.293	0.195	–	–	-0.038	–	-0.293	–	-0.147
